The source of these data is PubChem BioAssay (Tox21).

Assay [1] can be described thus: qHTS RealTime-Glo MT Cell Viability Assay in HEK293 cells - 16 hour (AID 1224872). Note: nearly all actives have a fitted effect of over 50% in size. Note: potency is the fitted concentration of half-maximal effect. Summed up:
(§1)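 Viability tracked continuously by luminescence as live cells reduce a prosubstrate for NanoLuc; HEK293 cells preincubated 5 h, compound-treated at 37 C, and read at 0, 8, 16, 24, 32 and 40 h.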
A general note: In qHTS, concentration-response curves come from the screen itself.

Assay [2] can be described thus: qHTS RealTime-Glo MT Cell Viability Assay in HepG2 cells - 8 hour (AID 1224873). Note: nearly all actives have a fitted effect of over 55% in size. Note: potency is the fitted concentration of half-maximal effect. Summed up:
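HepG2 cells mixed with RealTime-Glo MT reagents (NanoLuc plus cell-permeant prosubstrate) were seeded at 600 cells/well, incubated 5 h at 37 C/5% CO2, then pinned with compounds in DMSO; nonlytic luminescence tracked viability during 40 h treatment.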

A short description of assay [3]: qHTS RealTime-Glo MT Cell Viability Assay in HEK293 cells - 40 hour (AID 1224874). Note: nearly all actives have a fitted effect of over 50% in size. Note: potency is the fitted concentration of half-maximal effect. Conditions: RealTime-Glo luminescence; max response: stronger effect = lower value. Summed up: (§2)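 HEK293 cells mixed with RealTime-Glo reagents (NanoLuc plus cell-permeant prosubstrate) at 600 cells/well, preincubated 5 h at 37 C/5% CO2, then given 23 nL compound in DMSO. Nonlytic luminescence from viable cells was read at 0, 8, 16, 24, 32 and 40 h.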

Assay [4] in a line: A CellTox Green Cytotoxicity Assay to monitor cytotoxicity in HEK293 cells - 24 hour (AID 1224875). Note: nearly all actives have a fitted effect of over 45% in size. Note: potency is the fitted concentration of half-maximal effect. Summed up:
(§3)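 HEK293 cells premixed with CellTox Green dye were seeded at 600 cells/well and left 5 h at 37 C/5% CO2 before pin transfer of 23 nL compound in DMSO. Fluorescence from dye bound to dead-cell DNA was read during 40 h treatment.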

A short description of assay [5]: A CellTox Green Cytotoxicity Assay to monitor cytotoxicity in HepG2 cells - 16 hour (AID 1224876). Note: nearly all actives have a fitted effect of over 45% in size. Note: potency is the fitted concentration of half-maximal effect. Summed up: (§4)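 HepG2 cells were seeded together with the CellTox Green dye at 600 cells/well, left 5 h at 37 C/5% CO2, then given compounds in DMSO. Fluorescence from dye bound to dead-cell DNA was read repeatedly over 40 h of treatment at 37 C.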
Assay [6] in a line: qHTS RealTime-Glo MT Cell Viability Assay in HepG2 cells - 32 hour (AID 1224877). Note: nearly all actives have a fitted effect of over 55% in size. Note: potency is the fitted concentration of half-maximal effect. An outline of the steps:
(§5)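 Viability was tracked continuously by NanoLuc luminescence from prosubstrate reduced by living HepG2 cells, at successive time points over 40 h of compound exposure. Cells with reagent were preincubated 5 h at 37 °C before compound addition.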

Assay [7] can be described thus: A CellTox Green Cytotoxicity Assay to monitor cytotoxicity in HepG2 cells - 24 hour (AID 1224878). Note: nearly all actives have a fitted effect of over 45% in size. Note: potency is the fitted concentration of half-maximal effect. An outline of the steps: as §4
Assay [8] in a line: A CellTox Green Cytotoxicity Assay to monitor cytotoxicity in HepG2 cells - 40 hour (AID 1224879). Note: nearly all actives have a fitted effect of over 40% in size. Note: potency is the fitted concentration of half-maximal effect. Summed up: as §4
A short description of assay [9]: qHTS RealTime-Glo MT Cell Viability Assay in HEK293 cells - 0 hour (AID 1224880). Note: top concentration of the series differs between compounds; nearly all actives have a fitted effect of over 45% in size. An outline of the steps: as §2
The nature of assay [10]: A CellTox Green Cytotoxicity Assay to monitor cytotoxicity in HEK293 cells - 32 hour (AID 1224881). Note: nearly all actives have a fitted effect of over 40% in size. Note: potency is the fitted concentration of half-maximal effect. Summed up:
as §3

Assay [11] in a line: A CellTox Green Cytotoxicity Assay to monitor cytotoxicity in HepG2 cells - 0 hour (AID 1224882). Note: nearly all actives have a fitted effect of over 35% in size. Summed up: as §4
A short description of assay [12]: A CellTox Green Cytotoxicity Assay to monitor cytotoxicity in HepG2 cells - 32 hour (AID 1224883). Note: nearly all actives have a fitted effect of over 50% in size. Note: potency is the fitted concentration of half-maximal effect. An outline of the steps: as §4
Assay [13] can be described thus: A CellTox Green Cytotoxicity Assay to monitor cytotoxicity in HEK293 cells - 8 hour (AID 1224884). Note: nearly all actives have a fitted effect of over 35% in size. Note: potency is the fitted concentration of half-maximal effect. An outline of the steps:
as §3

The nature of assay [14]: qHTS RealTime-Glo MT Cell Viability Assay in HepG2 cells - 16 hour (AID 1224885). Note: nearly all actives have a fitted effect of over 50% in size. Note: potency is the fitted concentration of half-maximal effect. Summed up: as §5
Assay [15] can be described thus: qHTS RealTime-Glo MT Cell Viability Assay in HEK293 cells - 24 hour (AID 1224886). Note: nearly all actives have a fitted effect of over 50% in size. Note: potency is the fitted concentration of half-maximal effect. An outline of the steps: as §1
Assay [16] in a line: A CellTox Green Cytotoxicity Assay to monitor cytotoxicity in HEK293 cells - 16 hour (AID 1224888). Note: nearly all actives have a fitted effect of over 35% in size. Note: potency is the fitted concentration of half-maximal effect. Summed up:
as §3

Assay [17] in a line: qHTS RealTime-Glo MT Cell Viability Assay in HepG2 cells - 0 hour (AID 1224889). Note: nearly all actives have a fitted effect of over 50% in size. An outline of the steps:
as §5

The nature of assay [18]: A CellTox Green Cytotoxicity Assay to monitor cytotoxicity in HepG2 cells - 8 hour (AID 1224890). Note: nearly all actives have a fitted effect of over 45% in size. Note: potency is the fitted concentration of half-maximal effect. An outline of the steps:
as §4

Assay [19] is described as follows: qHTS assay to identify small molecule antagonists of the estrogen receptor alpha (ER-alpha) signaling pathway using the BG1 cell line in the presence of 0.1 nM 17-beta-estradiol - cell viability counter screen (AID 1259241). Note: nearly all actives have a fitted effect of over 40% in size. Note: potency is the fitted concentration of half-maximal effect. An outline of the steps:
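Cells were plated and left 24 hr, compounds in DMSO were pinned in, 17beta-estradiol was added to 0.1 nM final, and after 22 hr CellTiter-Fluor reagent was added for 30 min before fluorescence was read.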

The nature of assay [20]: qHTS RealTime-Glo MT Cell Viability Assay in HEK293 cells - 8 hour (AID 1224887). Note: nearly all actives have a fitted effect of over 50% in size. Note: potency is the fitted concentration of half-maximal effect. An outline of the steps:
as §2

Where “and” joins values, the source holds several entries; their conditions need not be identical. Equal entries are not always repeated. Results filed as inconclusive are left out. More than one record can exist for a structure, and the calls need not agree. Calls of active or inactive are those of the source. Calls come from the whole dose curve; as a rule, active = well fitted curve in the direction sought with a large enough effect in the repeat runs; inconclusive = weak or mixed curves; inactive = no such curve, though single readings can be large; an effect the other way counts as inactive or inconclusive.
% is set by controls: 0 for no effect and ±100 for the full control effect.

Turning to `CCCCCCCCCCCC[N+](C)(C)Cc1ccccc1`, the Potency is 24.1 µM (active) and 23.8 µM (active) and 8.49 µM (active) in assay [1]; 48 µM (active) and 53.2 µM (active) and 26.8 µM (active) in assay [2]; 1.91 µM (active) and 2.12 µM (active) and 1.9 µM (active) in assay [3]; 42.8 µM (active) and 47.4 µM (active) and 23.9 µM (active) in assay [4]; 21.5 µM (active) and 26.7 µM (active) and 19 µM (active) in assay [5]; 9.58 µM (active) and 18.9 µM (active) and 6.74 µM (active) in assay [6]. The Potency was 19.1 µM (active) and 23.8 µM (active) and 10.7 µM (active) in [7]; 13.5 µM (active) and 18.9 µM (active) and 8.49 µM (active) in assay [8]; 38.1 µM (active) and 29.9 µM (active) and 23.9 µM (active) in [10]; 17 µM (active) and 23.8 µM (active) and 10.7 µM (active) in assay [12]; 59.7 µM (active) in assay [13]; 21.5 µM (active) and 23.8 µM (active) and 12 µM (active) in assay [14]. In addition, the Potency in assay [15] is 4.28 µM (active) and 4.23 µM (active) and 3.01 µM (active); in [16], 48 µM (active) and 53.2 µM (active) and 26.8 µM (active); in [18] it was 53.9 µM (active) and 47.4 µM (active) and 23.9 µM (active). In addition, the Potency result in assay [9], in assay [11] and in assay [17] was “inactive” each time.

`CN1[C@@H]2CC(OC(=O)[C@H](CO)c3ccccc3)C[C@H]1[C@@H]1O[C@@H]12` (stereo not given in full): the Potency entry in assay [1], in [2], in assay [4], in assay [5], in [6] and in assay [7] was “inactive” in each case. Moreover, the Potency result in assay [8], in assay [9], in [10], in assay [11], in assay [12] and in assay [13] was “inactive” throughout. Further, the Potency entry in [14], in assay [15], in [16], in [17], in assay [18] and in [19] was “inactive” each time. For the same compound, the max response in assay [3] was 0.652% (inactive) [middle of 4 runs].

Consider `CN1CCc2cccc3c2[C@H]1Cc1ccc(O)c(O)c1-3`, for which the Potency in assay [1] was 15.7 µM (active) and 10.3 µM (active); in assay [2], 49.5 µM (active); in [3] it was 15.7 µM (active) and 10.3 µM (active) and 21.3 µM (active); in assay [6] it was 49.5 µM (active) and 16.3 µM (active); in [8], 49.5 µM (active) and 18.3 µM (active) and inactive; in assay [10] it was 55.5 µM (active) and inactive. Besides, the Potency in assay [14] was 49.5 µM (active) and 18.3 µM (active) and 23.9 µM (active); in assay [15], 14 µM (active) and 8.17 µM (active) and 23.9 µM (active); in [20], 24.8 µM (active) and 14.5 µM (active); in assay [19], 49.1 µM (active) and 20.4 µM (active). For the same compound, the Potency result in assay [4], in [5], in [7], in assay [9], in assay [11] and in assay [12] was “inactive” throughout. Moreover, the Potency entry in assay [13], in assay [16], in [17] and in assay [18] was “inactive” each time.

Take `CC(=O)CCC(=O)O`: the Potency result in [1], in assay [2], in assay [4], in [5], in [6] and in assay [7] was “inactive” throughout. Moreover, the Potency entry in assay [8], in [9], in [10], in assay [11], in [12] and in assay [13] was “inactive” in each case. Moreover, the Potency entry in assay [14], in assay [15], in assay [20], in assay [16], in assay [17] and in assay [18] was “inactive” in each case. Also, the max response in assay [3] is -1.85% (inactive) and 3.92% (inactive) and 7.17% (inactive).

Regarding `O=C1O[C@H]([C@@H](O)CO)C(O)=C1O`, the Potency entry in assay [1], in assay [2], in assay [4], in [5], in assay [6] and in [7] was “inactive” in each case. Besides, the Potency result in assay [8], in assay [9], in [10], in assay [11], in [12] and in assay [13] was “inactive” each time. Moreover, the Potency entry in assay [14], in assay [15], in assay [20], in assay [16], in [17] and in assay [18] was “inactive” in each case. In addition, in assay [3], the max response was 5.34% (inactive) [middle of 5 runs].

As to `CCCCNC(=O)NS(=O)(=O)c1ccc(C)cc1`, the Potency result in [1], in [2], in assay [4], in [5], in assay [6] and in assay [7] was “inactive” each time. In addition, the Potency entry in assay [8], in assay [9], in assay [10], in [11], in [12] and in assay [13] was “inactive” each time. Moreover, the Potency result in assay [14], in [15], in assay [16], in assay [17] and in [18] was “inactive” each time. For the same compound, the max response in assay [3] is -2.16% (inactive) and 5.08% (inactive) and 4.55% (inactive).

Regarding `OC[C@H]1O[C@H](O[C@]2(CCl)O[C@H](CCl)[C@@H](O)[C@@H]2O)[C@H](O)[C@@H](O)[C@H]1Cl`, the Potency result in assay [1], in assay [2], in assay [4], in assay [5], in assay [6] and in [7] was “inactive” in each case. For the same compound, the Potency entry in assay [8], in assay [9], in assay [10], in assay [11], in assay [12] and in assay [13] was “inactive” in each case. In addition, the Potency result in [14], in assay [15], in assay [16], in [17], in [18] and in assay [19] was “inactive” throughout. Moreover, in assay [3], the max response is -6.96% (inactive) and 4.96% (inactive) and 1.17% (inactive).

`C=C1CC[C@H](O)C/C1=C\C=C1/CCC[C@]2(C)[C@@H]([C@H](C)CCCC(C)C)CC[C@@H]12`: the Potency was 38.5 µM (active) in [1], 43.2 µM (active) in assay [3], 43.2 µM (active) in assay [15] and 24.3 µM (active) in [20]. Also, the Potency result in assay [2], in assay [4], in assay [5], in assay [6], in [7] and in assay [8] was “inactive” throughout. Besides, the Potency entry in assay [9], in [10], in assay [11], in [12], in assay [13] and in assay [14] was “inactive” in each case. The Potency entry in assay [16], in [18] and in assay [19] was “inactive” each time.

Consider `Cc1ccc(S(=O)(=O)O)cc1`, for which the Potency result in assay [1], in [2], in [4], in [5], in assay [6] and in [7] was “inactive” in each case. Moreover, the Potency entry in [8], in assay [9], in assay [10], in [11], in assay [12] and in [13] was “inactive” in each case. The Potency entry in [14], in assay [15], in assay [20], in assay [16], in assay [17] and in [18] was “inactive” throughout. The max response in assay [3] was 2.66% (inactive) and 6.16% (inactive) and 6.13% (inactive).
